# This is a sample that favours compounds with a hit; in the whole collection about 8.1% have one here.
# ClpP mod: qHTS Assay for Activators of ClpP | ATP-dependent Clp protease proteolytic subunit (Bacillus subtilis (strain 168)), P80244 | purified B. subtilis ClpP, FRET peptide cleavage, 20 min | hit rate 1.9% among 340,000 | Potency, µM (series often up to 57.5 µM), for inactives: at the top dose activity change, negative = active; active = well fitted falling curve with a large enough effect; inconclusive = small, poorly fitted or top-dose-only effect; inactive = no such curve, though single readings can be large or run the other way; note: the source files actives as falling curves though it sought activators and does not explain the sign; nearly all actives have a fitted effect of over 65% in size
#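 ClpP 10 microg/mL final, pH 8 Tris/KCl buffer with BSA, glycerol, Tween-20; compound pinned in; FRET-FV substrate; RT 20 min; Ex320/Em430; ΔFRET vs ADEP 5.8 microM, DMSO, no enzyme.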
# Gal4-VP16 FLuc: Gal4-VP16 reporter inhibition counter-screen | Drosophila S2 Gal4-VP16 UAS-luciferase, luminescence, 20 h | Potency, µM (highest dose often 53.6 µM), for inactives: at the highest dose activity, negative = inhibition, actives largely listed as inhibitors | hit rate 3.5% among 310,000;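 note: Gal4-VP16 expression switched on by copper sulfate through the metallothionein promoter; % is set by controls: 0 for no effect and ±100 for the full control effect; nearly all actives have a fitted effect of over 50% in size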
# PINK1 expr mod: changes PINK1 expression | PINK1 immunofluorescence, high-content cytometry, 24 h | Potency, µM (titrated, usually from 76.6 µM), for inactives: at the highest dose activation (PINK1 increase), hits mostly activators | hit rate 0.2% among 410,000 | AID 624263; active = well fitted activation curve with a large enough effect; inconclusive = small, poorly fitted or top-dose-only effect; cell line not stated here; note: % of control where 0% means no effect; nearly all actives have a fitted effect of over 65% in size
#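 Measures PINK1 amount and localization on or inside mitochondria by immunofluorescence. Stable cells get compounds at 5 concentrations for 24 hours before fixation and staining; CCCP controls included.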
# RORgamma inh: ROR gamma (mouse) transcription inhibition; Potency, µM (doses to about 53.6 µM), for inactives: top-dose activity change, negative = inhibition, actives largely listed as inhibitors; Drosophila S2 Gal4-RORgamma UAS-luciferase reporter, 20 h; P51450; AID 2551; hit rate 5.4% among 310,000; note: % is set by controls: 0 for no effect and ±100 for the full control effect; nearly all actives have a fitted effect of over 60% in size
# Target sequence (P51450 whole entry, looked up, the tested form may be a part): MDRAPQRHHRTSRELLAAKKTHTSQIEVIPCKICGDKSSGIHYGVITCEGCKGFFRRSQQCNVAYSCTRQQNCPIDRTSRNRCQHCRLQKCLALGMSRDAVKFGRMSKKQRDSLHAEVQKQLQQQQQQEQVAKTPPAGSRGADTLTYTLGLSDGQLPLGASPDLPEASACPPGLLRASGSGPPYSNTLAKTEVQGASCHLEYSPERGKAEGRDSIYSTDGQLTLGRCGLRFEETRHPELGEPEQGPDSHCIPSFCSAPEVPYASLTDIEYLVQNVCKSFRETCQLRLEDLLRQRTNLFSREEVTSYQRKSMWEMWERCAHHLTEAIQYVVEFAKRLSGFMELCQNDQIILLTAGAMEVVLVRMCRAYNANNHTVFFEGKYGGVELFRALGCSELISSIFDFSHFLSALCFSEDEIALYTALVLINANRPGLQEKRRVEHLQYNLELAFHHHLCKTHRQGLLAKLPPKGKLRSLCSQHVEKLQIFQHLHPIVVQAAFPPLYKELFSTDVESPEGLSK
#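 A Gal4/UAS one-hybrid system in insect cells: metallothionein-promoter Gal4–ROR gamma fusion plus Photinus luciferase reporter. Copper sulfate 700 uM final, 20 hr ambient incubation, luminescent detection after 10 min with reagent.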
# Sfp PPTase inh: inhibitors of Bacillus subtilis Sfp phosphopantetheinyl transferase; Biochemical Sfp PPTase activity, qHTS; Potency, µM, without a hit: largest response in the series, negative = inhibition, actives largely listed as inhibitors; hit rate 3.5% among 310,000; AID 1490;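 note: the enzyme is Sfp with the accession as filed and its product quenches rhodamine fluorescence; 0% = enzyme reaction without inhibitor and -100% = no enzyme wells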
#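 With Hepes-Na pH 7.6 buffer containing 10 mM MgCl2, Sfp (15 nM) modified BHQ-2-YbbR (12.5 uM) using rhodamine-CoA (5 uM). Two reads 30 minutes apart at 525/598 nm yielded each well's rate.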
# Epigenetic reg: derepresses silenced GFP reporter in murine cells | murine LDR cells, GFP reporter derepression, 30 h | Potency, µM (top dose mostly 53.9 µM), inactives show at the top dose GFP activation, actives largely listed as activators | hit rate 0.2% among 280,000; note: % of control where 0% means no effect; nearly all actives have a fitted effect of over 60% in size
#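 Derepression of a silenced CMV-GFP reporter in murine LDR cells is scored by enumerating GFP-positive cells with a laser-scanning microplate cytometer after 30 hours of treatment at 37 C.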
# Starred values were filed as active, the others as inactive; ? = inconclusive; . = no result shown; [ ] = dose if it differs, or a comment. Unless noted, calls come from the whole dose curve; as a rule, active = well fitted curve in the direction sought with a large enough effect; inconclusive = small, poorly fitted or top-dose-only effect, or another doubt; inactive = no such curve, though single readings can be large; an effect the other way counts as inactive or inconclusive. Potency is the fitted concentration of half-maximal effect.
SMILES,ClpP mod,Gal4-VP16 FLuc,PINK1 expr mod,RORgamma inh,Sfp PPTase inh,Epigenetic reg
Nc1c(C(=O)Nc2cccc(C(=O)O)c2)sc2nc3c(cc12)CCCC3,-14.8%,3.16µM*,3.2%,2.82µM*,20.3%,.
COc1ccccc1C(=O)O/N=C(\N)c1ccccn1,.,?,1.8%,3.16µM*,-17.1%,-2.4%
Cc1ccc(C(=O)N/N=C/C=C/c2ccccc2)cc1,.,7.94µM*,11.4%,3.16µM*,14.9%,-3.5%
S=c1nc(C2CC2)[nH]c2ccccc12,8.1%,5.62µM*,-0.6%,3.55µM*,-37.7%,-3.2%
COc1ccc2c(c1)CCC/C2=N\NC(=O)c1ccoc1C,-1.1%,?,1.0%,39.8µM*,2.0%,-0.9%
CCCCc1c(C)c2ccc(OCC(C)=O)cc2oc1=O,3.98µM*,?,-1.6%,?,-0.9%,0.9%
S=C(NCCCN1CCOCC1)N1CCN(c2nc(-c3ccccc3)cs2)CC1,.,-4.6%,7.1%,-19.4%,44.7µM*,-3.3%
COc1ccc(OC)c(CCNc2nc3cc(OC)c(OC)cc3c3nc(-c4cccnc4)nn23)c1,1.4%,.,2.1%,.,.,0.8%
CCOc1ccccc1NC(=S)NC(=O)C1CCCCC1,0.8%,6.31µM*,11.3%,5.62µM*,-1.8%,.
Cc1ccc2c(n1)sc1c(-c3ccccc3)c(C#N)c(N)nc12,35.5µM*,-12.3%,7.7%,-6.2%,-23.2%,?
C[C@@H]1[C@H](c2ccccc2)OCCS(=O)(=O)N1Cc1ccccc1F,-1.5%,.,.,.,.,.
Cc1cccc(Cc2cnc(NC(=O)c3ccc(C)o3)s2)c1,-13.4%,?,2.1%,10µM*,17.2%,-1.4%
O=C(CSc1nnc2scc(-c3ccc(Cl)cc3)n12)Nc1ccc(F)cc1,1.9%,.,-0.9%,.,.,-1.0%
CC(=O)Nc1ccc(NC(=O)C/C(C)=N/NC(N)=S)cc1,1.2%,-2.4%,0.3%,?,56.2µM*,-1.4%
O=C(NNc1nc(-c2ccc(Br)cc2)cs1)c1ccco1,1.3%,?,5.3%,5.62µM*,-10.0%,-3.3%[10.1 µM]
CC(=NC1CC1)c1c(-c2ccccc2)[nH]n(-c2nc3ccccc3s2)c1=O,0.7%,?,3.0%[38.3 µM],1.26µM*,-2.6%,-2.4%
CC(=O)c1c(C)oc2ccc(N(C(=O)Oc3ccccc3)S(=O)(=O)c3ccc(Br)cc3)cc12,-4.8%,.,0.3%,.,.,0.4%
Fc1ccc(NC(=S)Nc2cccc3cnccc23)cc1,.,?,1.0%,?,2.82µM*,0.8%
CCOC(=O)N(C(=O)c1ccccc1)c1ccccc1,0.6%,.,.,.,.,.
CC(C)c1cc(C(=O)N/N=C/C=C/c2ccccc2)n[nH]1,0.3%,20µM*,-2.0%,?,-6.7%,-1.0%
Oc1ccc2ccccc2c1CN1CCN(c2ccccc2F)CC1,11.2µM*,-4.5%,0.3%,-33.6%,5.7%,0.0%
Cc1cccc(C)c1NC(=O)CC12CCCN1CCC2,.,-2.1%,.,3.0%,23.0%,.
N=c1n(Cc2ccccc2)c2ccccc2n1CC(O)COc1ccccc1 (stereo not drawn),1.7%,-21.2%,0.3%[38.3 µM],5.4%,-3.5%,-1.0%
S=c1[nH]nc(COc2ccccc2)n1/N=C/c1ccco1,.,-3.0%,-1.3%,7.94µM*,-26.5%,-2.3%
CC1=C(C(=O)OC2CCCCCC2)C(c2ccc(Cl)cc2Cl)CC(=O)N1 (stereo not drawn),-1.0%,.,4.7%,.,.,7.3%
Cc1cccc(Cn2c(=O)n(Cc3ccccc3)c(=O)c3sc4ccccc4c32)c1,-17.1%,.,-1.1%,.,.,-0.9%
N#Cc1c[nH]n2c(NC3CCCCC3)c(-c3cccc(Cl)c3)nc12,2.1%,.,-0.3%,.,.,-1.1%
COc1ccc(S(=O)(=O)Nc2ccccc2C(=O)Nc2nc(-c3ccc(F)cc3)cs2)cc1OC,15.8µM*,?,?,?,6.6%,-1.3%
Cc1cc(C)n(-c2nc(NCCN(C)C)c3c4c(sc3n2)CCCC4)n1,.,-13.5%,-1.3%,-16.8%,-3.7%,-6.9%

# Screens: PubChem BioAssay, National Center for Advancing Translational Sciences (NCATS)
